In PubChem BioAssay (Tox21):
Inconclusive results are not listed. Unmarked numbers belong to inactive results. The source made the active and inactive calls. Calls come from the whole dose curve; as a rule, active = well fitted curve in the direction sought with a large enough effect in the repeat runs; inconclusive = weak or mixed curves; inactive = no such curve, though single readings can be large; an effect the other way counts as inactive or inconclusive.

System: not listed separately
Assay: qHTS assay to identify aromatase inhibitors - cell viability counter screen (AID 743084);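 note: cells stimulated with testosterone during compound exposure; nearly all actives have a fitted effect of over 55% in size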
Settings: MCF-7 aro ERE viability, CellTiter-Fluor, 24 h; series mostly up to 70.3 µM; activity change, negative = cytotoxicity: at the top concentration
% is set by controls: 0 for no effect and ±100 for the full control effect; potency is the fitted concentration of half-maximal effect.

SMILES	activity change, negative = cytotoxicity	Potency
C=CC(C)(O)CC/C=C(/C)CCC=C(C)C (stereo not given)	-19.3%	–
C[C@@H](O)[C@H]1C(=O)N2C(C(=O)O)=C(S[C@@H]3CN[C@H](CNS(N)(=O)=O)C3)[C@H](C)[C@H]12	-0.604%	–
O=C(NC1CCN(CCc2c[nH]c3ccccc23)CC1)c1ccccc1	-0.249%	–
Cc1c(-c2cccnc2)c2ccccc2n1CCCCC(=O)O	26.6%	–
COc1ccc(C(=O)c2ccc(C)cc2)c(O)c1	–	inactive
O=C(O)c1cc(C(=O)O)c(C(=O)O)cc1C(=O)O	-3.65%	–
OCCc1ccncc1	7.07%	–
CC(C)(C(=O)O)c1ccc(C(O)CCCN2CCC(C(O)(c3ccccc3)c3ccccc3)CC2)cc1 (stereo not given)	-1.06%	–
C1CCN(CN2CCCCC2)CC1	0.0701%	–
CC1=CC(=C(c2ccc(N)cc2)c2ccc(N)cc2)C=CC1=N	–	11.9 µM (active)
O=[N+]([O-])c1ccc(Cl)cc1Cl	9.57%	–
CCCCCCCCCCCCSC#N	-1.43%	–
COc1cc(CNC(=O)CCCC/C=C/C(C)C)ccc1O	–	inactive
C/C=C1\[C@H]2C=C(C)C[C@]1(N)c1ccc(=O)[nH]c1C2	-2.25%	–
O=C(OC1C[C@H]2CC[C@@H](C1)[N+]21CCCC1)C(O)(c1ccccc1)c1ccccc1 (stereo not given in full)	7.75%	–
CC(C)C[C@H](NC(=O)[C@H](Cc1ccccc1)NC(=O)c1cnccn1)B(O)O	–	1.33 µM (active)
CCOCCn1c(N2CCCN(C)CC2)nc2ccccc21	7.55%	–

SMILES	activity change, negative = cytotoxicity	Potency
CC(=O)c1ccc(Cl)c(Cl)c1Cl	-2.91%	–
C[C@H](CN1CCCC1)C(=O)c1ccc(C(F)(F)F)cc1	1.92%	–
C=CCCC	-24.1% [at 95 µM]	–
CC(=O)Nc1ccccc1O	4.25%	–
O=C(O)CNc1ccccc1	15.6%	–
CC(C)CC(C)(C)C	0.499% [at 95 µM]	–
O=C1OC(=O)C2CC=CCC12 (stereo not given)	4.58% [at 95 µM]	–
SCCOCCOCCS	2.54%	–
S=c1[nH][nH]c(=S)s1	5.36%	–
CC(C)(C)c1ccc(CCC=O)cc1	-15.2%	–
Cc1nc2sccn2c(=O)c1CCN1CCC(=C(c2ccc(F)cc2)c2ccc(F)cc2)CC1	3.97%	–
O=C(O)c1ccccc1-n1cc(C(=O)O)c(=O)c2cc(Nc3c(F)cc(F)cc3Cl)c(Cl)cc21	6.01%	–
O=C(O)COCC(=O)O	20.1% [at 95 µM]	–
NC(=O)c1ccccc1	2.12% [at 95 µM]	–
CCN(CCCCOC(=O)c1ccc(OC)c(OC)c1)C(C)Cc1ccc(OC)cc1 (stereo not given)	-10.8% [at 32.5 µM]	–
CCCN(C1CCN(C(=O)C2CCNCC2)CC1)[C@@H]1CCc2ccc(OC)cc2C1	-18.7%	–

Biological target: Aryl hydrocarbon receptor (Homo sapiens) (UniProt P35869)
Sequence (P35869 whole entry, looked up): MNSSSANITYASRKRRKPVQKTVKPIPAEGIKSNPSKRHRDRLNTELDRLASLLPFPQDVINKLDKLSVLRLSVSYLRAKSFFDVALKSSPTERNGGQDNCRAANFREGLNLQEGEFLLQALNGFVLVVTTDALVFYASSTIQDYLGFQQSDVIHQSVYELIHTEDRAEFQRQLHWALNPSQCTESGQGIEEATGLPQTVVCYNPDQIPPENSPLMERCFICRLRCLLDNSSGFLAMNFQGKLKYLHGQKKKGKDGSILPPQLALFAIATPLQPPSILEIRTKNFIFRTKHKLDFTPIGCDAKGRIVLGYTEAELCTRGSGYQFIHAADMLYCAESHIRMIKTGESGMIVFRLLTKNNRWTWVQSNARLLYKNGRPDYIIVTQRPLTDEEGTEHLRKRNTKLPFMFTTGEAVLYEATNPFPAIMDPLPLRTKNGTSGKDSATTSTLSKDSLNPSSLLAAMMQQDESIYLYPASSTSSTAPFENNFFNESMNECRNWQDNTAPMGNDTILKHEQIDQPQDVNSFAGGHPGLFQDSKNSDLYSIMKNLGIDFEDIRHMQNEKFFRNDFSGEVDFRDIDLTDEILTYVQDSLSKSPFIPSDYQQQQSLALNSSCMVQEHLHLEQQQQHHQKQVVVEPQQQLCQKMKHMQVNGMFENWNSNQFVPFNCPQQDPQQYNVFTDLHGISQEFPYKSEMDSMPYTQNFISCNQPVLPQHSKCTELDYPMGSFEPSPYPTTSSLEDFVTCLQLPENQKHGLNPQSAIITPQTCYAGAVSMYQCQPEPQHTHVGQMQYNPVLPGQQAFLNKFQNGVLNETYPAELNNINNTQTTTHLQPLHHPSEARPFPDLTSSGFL
Assay: qHTS assay to identify small molecule that activate the aryl hydrocarbon receptor (AhR) signaling pathway (AID 743085); note: nearly all actives have a fitted effect of over 15% in size;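 for activation: HG2L7.5c1 human HepG2 liver cells with stably integrated DRE-driven firefly reporter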
Settings: HepG2 AhR-luc (HG2L7.5c1), luciferase, 24 h; series mostly up to 70.3 µM; activation: at the top concentration
In short: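 HepG2 cells stably carrying a 20-DRE firefly luciferase reporter (HG2L7.5c1) treated with compound for 24 hr at 37C. Luciferase read by ONE-Glo luminescence, with CellTiter-Fluor viability read first.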

SMILES	activation	Potency
C=CC(C)(O)CC/C=C(/C)CCC=C(C)C (stereo not given)	-0.755%	–
C[C@@H](O)[C@H]1C(=O)N2C(C(=O)O)=C(S[C@@H]3CN[C@H](CNS(N)(=O)=O)C3)[C@H](C)[C@H]12	-2.36%	–
O=C(NC1CCN(CCc2c[nH]c3ccccc23)CC1)c1ccccc1	–	29.8 µM (active)
COc1ccc(C(=O)c2ccc(C)cc2)c(O)c1	–	9.44 µM (active)
O=C(O)c1cc(C(=O)O)c(C(=O)O)cc1C(=O)O	1.87%	–
OCCc1ccncc1	-1.2%	–
O=C1c2ccccc2C(=O)c2c1ccc(O)c2O	–	29.8 µM (active)
CC1=CC(=C(c2ccc(N)cc2)c2ccc(N)cc2)C=CC1=N	–	inactive
O=[N+]([O-])c1ccc(Cl)cc1Cl	2.93%	–
CCCCCCCCCCCCSC#N	-0.844%	–
COc1cc(CNC(=O)CCCC/C=C/C(C)C)ccc1O	–	inactive
Cc1cc(SC2=C(O)C[C@@](CCc3ccc(N)cc3)(C(C)C)OC2=O)c(C(C)(C)C)cc1CO	-0.0186%	–
O=C(OC1C[C@H]2CC[C@@H](C1)[N+]21CCCC1)C(O)(c1ccccc1)c1ccccc1 (stereo not given in full)	-0.424%	–
CC(C)C[C@H](NC(=O)[C@H](Cc1ccccc1)NC(=O)c1cnccn1)B(O)O	–	inactive
CCOCCn1c(N2CCCN(C)CC2)nc2ccccc21	0.0063%	–
CC(=O)c1ccc(Cl)c(Cl)c1Cl	8.69%	–
C[C@H](CN1CCCC1)C(=O)c1ccc(C(F)(F)F)cc1	-2.53%	–
